Assay results reported in PubChem BioAssay (NCI).
About 83,000 compounds went through this panel and 20% of them were active in at least one assay; those are over-represented in the sample as a whole.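 Testing used 96-well plates and a 48-hour single-concentration exposure. Example: -40 means 40% of the starting cells died.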 Values without a mark were called inactive. Active and inactive are the calls of the source. Rule for the calls: active = growth percent below 10; inactive = the rest.

Key:
Experiment in all cases: NCI-60 one-dose screen, 48 h (100 = growth as untreated, 0 = no growth, -100 = all killed)
Conditions in all cases: 10 µM unless noted
[1] = test system: SK-MEL-2 melanoma
[2] = test system: EKVX NSCLC
[3] = test system: SN12C renal
[4] = test system: UO-31 renal
[5] = test system: TK-10 renal
[6] = test system: ACHN renal
[7] = test system: CAKI-1 renal
[8] = test system: CCRF-CEM leukemia
[9] = test system: MOLT-4 leukemia
[10] = test system: SR leukemia
[11] = test system: RPMI-8226 leukemia
[12] = test system: OVCAR-4 ovarian
[13] = test system: SK-OV-3 ovarian
[14] = test system: IGROV1 ovarian
[15] = test system: OVCAR-3 ovarian
[16] = test system: HS 578T breast
[17] = test system: NCI/ADR-RES ovarian
[18] = test system: OVCAR-5 ovarian
[19] = test system: OVCAR-8 ovarian

Row | SMILES | growth [1] | growth [2] | growth [3] | growth [4] | growth [5] | growth [6] | growth [7] | growth [8] | growth [9] | growth [10] | growth [11] | growth [12] | growth [13] | growth [14] | growth [15] | growth [16] | growth [17] | growth [18] | growth [19]
1 | COc1cc2nc(-c3ccc(C(F)(F)F)cc3)cc(OCCCN3CCC(O)CC3)c2cc1OC | 47.6% | 59.8% | 37.4% | 24.2% | 85.7% | 31.2% | -6.95% (active) | 34.2% | 35.3% | 10.9% | 9.93% (active) | 59.7% | 65.8% | 27.2% | 64% | 64.7% | 37.6% | – | –
2 | C=C1C(=O)O[C@H]2[C@H]1CC/C(CNC(=O)/C=C/c1ccccc1F)=C\CC[C@@]1(C)O[C@@H]21 | 54.7% | -18.9% (active) | 8.82% (active) | -95.9% (active) | -29% (active) | -65.6% (active) | -84.4% (active) | -0.259% (active) | -12% (active) | 8.95% (active) | -2.96% (active) | 9.27% (active) | 96.6% | 15% | -62.7% (active) | 58.2% | 77.7% | 27.7% | –
3 | COc1ccc(/C=C\c2nc3ccccc3s2)cc1OP(=O)(O)O | 22.2% | 76.8% | 55.4% | 51.5% | 90.3% | 56.9% | 38.5% | 16.8% | 26.3% | 16.7% | 22.7% | 72.6% | 84.2% | 37.9% | 0.859% (active) | 14.8% | 14.4% | – | 40.2%
4 | COc1cc(C(=O)c2cnc(-c3ccc4cc[nH]c4c3)[nH]2)cc(OC)c1OC | 35.8% | 28.2% | 20.5% | 11.4% | 33.3% | 15.5% | 8.22% (active) | 5.89% (active) | 7.06% (active) | 6.26% (active) | -0.63% (active) | 39.3% | 23.5% | 26.3% | -34.2% (active) | 20.6% | 8.52% (active) | 32.2% | –
5 | O=C1/C(=C\c2cn(Cc3ccccc3)c3ccc(Br)cc23)c2ccccc2N1c1c(Cl)cccc1Cl | 101% | 89.2% | 97.7% | 87.3% | 102% | 104% | 83% | 96.8% | 95.8% | – | 104% | 91.9% | 101% | 105% | 119% | 110% | 98.4% | 99% | 98%
6 | COc1ccc(Cn2nc(-c3ccccc3)c3c2CCc2cnoc2-3)cc1 | 111% | 65.9% | 76.8% | 70% | 105% | 81.4% | 66.3% | 67.8% | 52.7% | 36% | – | 72.1% | 83.1% | 86% | 87.4% | 90.7% | 66.7% | 102% | 80.8%
7 | CN(C)C(=O)c1cc2cnc(Nc3ccc(-c4csc5c(=O)cc(N6CCOCC6)oc45)cc3)nc2n1C1CCCC1 | -58.6% (active) | -19.5% (active) | 4.35% (active) | -5.39% (active) | -10% (active) | 1.06% (active) | -50.8% (active) | -14.4% (active) | -32% (active) | 0.0235% (active) | -46.7% (active) | 12.4% | -28.3% (active) | -7.11% (active) | 2.63% (active) | -8.99% (active) | 0.628% (active) | – | 2.54% (active)
8 | COc1cccc(CNCCN2C(=O)c3ccc4c5c(ccc(c35)C2=O)C(=O)N(CCNCc2cccc(OC)c2)C4=O)c1 | 90.4% | 121% | 85.7% | 60.5% | 99.6% | 76.4% | 95.5% | -0.889% (active) | 90.4% | -27.8% (active) | -14.8% (active) | 75.9% | 114% | 75.9% | 24.6% | 121% | 88.8% | – | 68.3%
9 | O=S(=O)(c1ccc(N/N=C\c2ccccc2)cc1)c1ccc(N/N=C/c2ccccc2)cc1 | 76.5% | 73.7% | 64.9% | 88.3% | 59.4% | 57.4% | 67.7% | 88.7% | 82.4% | – | 85.6% | 44.7% | 74% | 72.1% | 72.2% | – | 53.1% | 84.7% | 30.3%
10 | O=C1Nc2c(ccc(Cl)c2Cl)/C1=C/c1ccccn1 | 104% | 62.3% | 97% | 73.3% | 120% | 72.6% | -1.32% (active) | 23.2% | – | – | 107% | 76.5% | 94% | 73.1% | 84.6% | 63.9% | 82.5% | 85.1% | 81%
11 | COc1ccc(Cl)cc1NC(=O)c1c(NC(=O)C(F)(F)C(F)(F)F)sc2c1CCCCC2 | -30% (active) | -5.45% (active) | 5.95% (active) | 1.55% (active) | 10.7% | 1.54% (active) | -13.6% (active) | – | 8.91% (active) | 4.32% (active) | -31.9% (active) | 7.67% (active) | -19.6% (active) | 20.3% | 6.24% (active) | -3.45% (active) | 3.81% (active) | 21.6% | 10.5%
12 | O=C(O)CCCCCCCCCCCCCCC(=O)O | 103% | 106% | 93.8% | 99.8% | 90.4% | 107% | 103% | 96.1% | – | 101% | 93.8% | 120% | 102% | 100% | 101% | – | 103% | 109% | 97.2%
13 | O=C(CCN1CCCC1)Nc1ccc2c(NCc3ccc(F)cc3)c3ccccc3nc2c1 | -5.55% (active) | 14.6% | -2.56% (active) | 1.44% (active) | -3.79% (active) | 5.75% (active) | 3.81% (active) | -15.2% (active) | – | -13.2% (active) | -34.8% (active) | -30.9% (active) | -5.63% (active) | -2.1% (active) | -46.5% (active) | -9.73% (active) | 70.3% | 2.2% (active) | 2.58% (active)
14 | Nc1cc(N)c2cccnc2c1O | 98.2% | 83.2% | 55.5% | 56.5% | 86% | 54.3% | 35.3% | 2.91% (active) | 5.9% (active) | – | 88% | 91.2% | 101% | 66.7% | 89% | 63.6% | 71.7% | 96% | –
15 | COC(=O)C1NC(=S)N(c2ccc(Cl)cc2)C1/C=C/c1ccccc1 (stereo not given) | 102% | 92.4% | 99.3% | 86.8% | 105% | 96.3% | 91.3% | 100% | 103% | – | 95.8% | – | – | 106% | 101% | 107% | 90% | – | 101%
16 | Cc1cc2cc3cc(C)c(N)cc3[n+](C)c2cc1N | -21.9% (active) | 14.3% | 8.73% (active) | 14% | 16.2% | 28.5% | 52.7% | 18.8% | 5.32% (active) | – | -1.31% (active) | 10% | 26% | 16.1% | 1.65% (active) | 9.56% (active) | 48.5% | 46.2% | 1.23% (active)
